The record followed here is PubChem BioAssay (NCI).

The panel holds about 83,000 compounds, 20% with a hit somewhere; the sample as a whole holds those more often.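 Compound tested at a single concentration for 48 hours in 96-well plates; a percent growth value below 10 was scored as active.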 Active and inactive are the calls of the source.

This test deals with SK-MEL-28 melanoma. In words: NCI-60 one-dose screen, 48 h (100 = growth as untreated, 0 = no growth, -100 = all killed). The settings on record: 10 µM unless noted.
For the compound `CC(C)(C)c1ccc(Cn2cc(CSc3nc4ccccc4s3)nn2)cc1`, the growth is 96.4% (inactive). For the compound `CCN1CCN(Cc2ccc(Cc3ncc(F)c(-c4cc(F)c5nc(C)n(C(C)C)c5c4)n3)nc2)CC1`, the growth was 64.4% (inactive). As for `CC(=O)NCC(=O)N1[C@@H]2CC[C@H]1c1ccc(Nc3ncc(C(F)(F)F)c(NC4CCC4)n3)cc12`, the figure is 70.8% [2.5 µM] (inactive); as for `O=C(NOCCO)c1cc(CN2OCCCC2=O)c(F)c(F)c1Nc1ccc(I)cc1F`, 3.09% (active); as for `CC(C)CC(=O)Nc1n[nH]c2c1CN(C(=O)C1CCN(C)CC1)C2(C)C`, 9.19% (active). As to `Cc1ccc(N)cc1CN1C(=O)c2ccccc2C1=O`, the growth is 110% (inactive).

Turning to `COCc1c(-c2ccc(NC(=O)Nc3cc(C(F)(F)F)ccc3F)c(F)c2)c2c(N)ncnn2c1CN1CCOCC1`, the growth is -6.65% (active).

As to `O=C(CNc1nc2ccccc2s1)Nc1ccc(-c2nc3ccccc3s2)cc1`, the growth was 113% (inactive). For `N#CC[C@H](C1CCCC1)n1cc(-c2ncnc3[nH]ccc23)cn1`, the growth is 79.9% (inactive). On to `C=CC(=O)Nc1cc2c(Nc3ccc(F)c(Cl)c3)ncnc2cc1C#CC(C)(C)N1CCN(C)CC1`, for which the growth was -96.9% (active).

As to `CC(=O)C1=C(C)NC(SCc2nnc(-c3ccc(C)cc3)o2)=NC1c1ccc(F)cc1` (centres undefined), the growth was -78.4% (active). The value for `CNC(=O)c1ccc(Nc2ncc(C(F)(F)F)c(NCc3nccnc3N(C)S(C)(=O)=O)n2)cc1` was 1.14% (active); that for `C/C=C/C=N/NC(=S)Nc1ccccc1` was 97.5% (inactive); that for `COc1cc(N2CCC(N(C)C)CC2)ccc1Nc1ncc(Cl)c(Nc2ccccc2P(C)(C)=O)n1` was 49.4% (inactive).
